Screening results as filed in PubChem BioAssay.
PfHsp40 rescue – restores yeast growth despite PfHsp40 toxicity; S. cerevisiae expressing PfHsp40, growth rescue, ATP luminescence; growth rescue, % at 12.5 µM; 0.68% of 340,000 active; in the data active = growth rescue above about 28%, passing the limit was not always enough; inconclusive = no clear call, values can overlap the other calls;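 note: yeast W303a lacking pdr1 and pdr3 grown in galactose medium; growth measured after three days at 30 °C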
BoNT F protease – inhibitors of Botulinum neurotoxin F light chain protease | 0.22% of 360,000 active | Multiplex microsphere protease cleavage assay, flow cytometry | inhibition, % at 10 µM; in the data active = inhibition above about 35%, passing the limit was not always enough; inconclusive = no clear call, values can overlap the other calls
BoNT A protease – blocks Botulinum neurotoxin A light chain protease; multiplex microsphere protease substrate cleavage, flow cytometry; inhibition, % at 10 µM; 0.17% of 360,000 active
Anthrax LF inh2 – anthrax lethal factor protease inhibition; AID 588501; 0.12% of 360,000 active; inhibition, % at 10 µM; P15917; multiplex microsphere protease cleavage assay, LF
Target sequence (P15917 whole entry, looked up): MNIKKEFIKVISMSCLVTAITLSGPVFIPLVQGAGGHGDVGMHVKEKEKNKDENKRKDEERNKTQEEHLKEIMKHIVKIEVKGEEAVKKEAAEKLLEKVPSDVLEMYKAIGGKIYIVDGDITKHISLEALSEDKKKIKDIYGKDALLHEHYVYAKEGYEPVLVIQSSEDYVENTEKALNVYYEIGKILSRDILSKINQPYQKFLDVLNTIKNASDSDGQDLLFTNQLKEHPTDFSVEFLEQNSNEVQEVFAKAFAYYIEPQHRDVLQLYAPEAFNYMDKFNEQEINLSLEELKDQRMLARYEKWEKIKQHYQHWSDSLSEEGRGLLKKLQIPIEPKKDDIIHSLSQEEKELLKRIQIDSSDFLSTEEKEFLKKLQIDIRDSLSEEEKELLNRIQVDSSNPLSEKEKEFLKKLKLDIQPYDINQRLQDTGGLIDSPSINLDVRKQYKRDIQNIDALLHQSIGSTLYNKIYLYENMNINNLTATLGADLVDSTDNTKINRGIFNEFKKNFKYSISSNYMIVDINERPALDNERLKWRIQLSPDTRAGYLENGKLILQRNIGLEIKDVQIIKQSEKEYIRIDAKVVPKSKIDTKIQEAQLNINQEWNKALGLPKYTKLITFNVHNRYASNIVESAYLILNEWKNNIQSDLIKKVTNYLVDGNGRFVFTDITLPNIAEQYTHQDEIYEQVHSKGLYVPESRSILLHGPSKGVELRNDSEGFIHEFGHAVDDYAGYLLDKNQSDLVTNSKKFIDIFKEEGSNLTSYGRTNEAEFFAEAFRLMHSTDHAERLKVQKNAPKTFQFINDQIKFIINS
Bead autofluor – compound fluorescence in toxin protease inhibitor counterscreen; AID 624483; compound autofluorescence counterscreen, microsphere flow cytometry; hits give high values; 3.1% of 360,000 active; fluorescence intensity (no concentration beside the values); in the data active = fluorescence intensity above about 16000; inconclusive = no clear call, values can overlap the other calls
MazF activator – activators of E. coli MazEF toxin-antitoxin RNase. P0AE70. FAM/BHQ RNA-DNA oligo cleavage fluorescence, 5 h. activation, % at 20 µM. 0.32% of 350,000 active; in the data active = activation above about 50%
Large screens that a line does not name were inactive. In the library only some 4.3% were active in any assay of this set; here they are far more common. Cut-off read from the data, not from the text of the source, unless noted: active = inhibition above about 30%; inconclusive = no clear call, values can overlap the other calls; inactive = below that.

COc1cc(-c2ccc(=O)[nH]n2)ccc1OC(F)F	PfHsp40 rescue 42.7
Cc1ccc(-n2nc(C)c(=O)c(-c3ccccc3)c2NC(=O)C(C)C)cc1	Anthrax LF inh2 inconclusive (no result: PfHsp40 rescue)
CCOC(=O)N1CCN(C(=O)/C(=C/c2ccc(OC)c(OC)c2)NC(=O)c2ccccc2)CC1	none
COC(=O)[C@]12CCCCC=C1N(Cc1ccccc1)C(=O)[C@H](CC(=O)NCc1ccc(OC)c(OC)c1)C2	none (no result: PfHsp40 rescue, MazF activator)
Cc1ccc(NC(=O)C2CCCN2C(=O)c2cccs2)cc1C (stereo unspecified)	none (no result: BoNT F protease, BoNT A protease, Anthrax LF inh2, Bead autofluor)
Cc1[nH]c(C)c(S(=O)(=O)NCCc2ccccc2)c1C(=O)N1CCCCC1	none
COc1ccc(Cn2c(=O)[nH]c3cc(C(=O)NCc4ccc5c(c4)OCO5)ccc3c2=O)cc1	MazF activator 182
COc1ccc(NC(=O)CSc2nnc(-c3ccccc3)n2N)cc1	none
COc1ccc(Cc2c(N)nc(N)nc2N)cc1	none
CCC(=NCCCn1ccnc1)c1c(O)n(-c2ccccc2)c(=O)[nH]c1=O	BoNT F protease inconclusive, BoNT A protease inconclusive
N#C/C(=C\c1ccc(-c2ccc(F)cc2)o1)C(=O)Nc1nc(-c2cccs2)cs1	MazF activator 128
CCc1c(C)c2cc(Cl)c(O)c(CN(C)C)c2oc1=O	BoNT A protease inconclusive, Bead autofluor 17210
CCOC(=O)N1CCN(C(=O)/C(=C/c2ccccc2OC)NC(=O)c2ccccc2)CC1	BoNT A protease inconclusive, Bead autofluor 16214
CC(C)(C)SCCNC(=O)CN(c1ccc(F)cc1)S(C)(=O)=O	none
CN1C(=O)C(C)(C)c2cc(S(=O)(=O)NCc3ccc(Cl)cc3)ccc21	none
CCOC(=O)c1ccc(NC(=O)C(C)NS(=O)(=O)c2ccc(OC)cc2)cc1 (stereo unspecified)	Bead autofluor 16181
COc1ccc(C2N=C(Nc3ccc(C)cc3)Nc3nc(C)cc(=O)n32)cc1 (stereo unspecified)	none
CCn1c2ccccc2c2cc(NC(=O)c3cccc(OC)c3)ccc21	Bead autofluor 22832
Cc1ccc(CN2CCC[C@]3(N[C@H](c4ccc(C)cc4)[C@@H]4C(=O)N(Cc5ccccc5)C(=O)[C@@H]43)C2=O)cc1	none (no result: PfHsp40 rescue)
CCn1c(=O)c(-c2cc(=O)[nH][nH]2)c(O)c2ccccc21	PfHsp40 rescue 96.6
O=C(COc1ccccc1Cl)N1CCN(c2ncccn2)CC1	Bead autofluor 22968
Clc1ccc(-c2cccc3nccn23)c(Cl)c1	none (no result: PfHsp40 rescue, MazF activator)
Oc1ccccc1N=Cc1c(O)ccc2oc3c(c12)CCCC3	PfHsp40 rescue 189.5
COc1ccc(CCC(=O)NC(C)C)cc1	PfHsp40 rescue 39
O=C(NCCc1ccccc1)C(c1cccs1)N(C(=O)c1csnn1)C1CC1 (stereo unspecified)	BoNT A protease inconclusive, Bead autofluor 20245
Cc1cccc(NS(=O)(=O)c2ccc(-c3cnc(C4CC4)o3)cc2)c1C	PfHsp40 rescue 367
Cn1nc(C(C)(C)C)cc1C(=O)Nc1nc2c(s1)C(=O)CC(C)(C)C2	Bead autofluor 22625
Cc1ccc(S(=O)(=O)NCC(=O)NC2CCCC2)cc1	Bead autofluor 23092
CCN1C(c2ccccc2)=C(c2ccccc2)S/C1=C\C=C1/SC(=S)N(C)C1=O	BoNT A protease 98, Anthrax LF inh2 44
CC(OC(=O)C1CC1)C(=O)Nc1ncc(Cl)cc1Cl (stereo unspecified)	none
Cc1c(C(=O)Nc2ccc(S(=O)(=O)N(C)C3CCN(C)CC3)cc2)oc2c(Cl)cccc12	none (no result: BoNT F protease, BoNT A protease, Anthrax LF inh2, Bead autofluor)
COC(=O)C1CC(=O)N(c2ccc(C)cc2)C1 (stereo unspecified)	none
COC(=O)c1oc2ccc(Br)cc2c1-n1cccc1	none
CCn1c(SCc2cccc(C(F)(F)F)c2)nnc1-c1ccco1	Bead autofluor 22937
CCN(CC)C(=O)CSc1nnc(-c2ccco2)n1N	Bead autofluor 17289
CCn1c(=O)c2ccccc2n2c(SCC(=O)NCc3cccs3)nnc12	Bead autofluor 23072
Cc1cc(C)c(OCCN2C(=O)NC(C)(C)C2=O)c(Cl)c1	Bead autofluor 22616
CCN(CC)C(=O)CSc1nc2cc3c(cc2c(=O)n1CCCC(=O)NCc1ccc(OC)cc1)OCO3	none
CSc1ncc(Cl)c(C(=O)Nc2nnc(SC)s2)n1	none
CCCCCCCn1c(=N)n(CC(=O)c2ccco2)c2ccccc21	Anthrax LF inh2 71.8, Bead autofluor inconclusive
Clc1ccc2c(c1)[C@H]1OCC[C@H]1[C@@H](c1ccco1)N2	none
Cc1ccc(-n2nc(C)c3c2OC(N)=C(C#N)C3c2ccc(F)cc2)cc1 (stereo unspecified)	Bead autofluor 22457
CCCCC1=CC2=C(c3ccco3)C(=O)C(C)(OC(=O)c3ccc(OC)cc3)C(=O)C2=CN1C1CCCCC1 (stereo unspecified)	none
N#Cc1c(NC(=O)CSc2nc(N)cc(=O)[nH]2)sc2c1CCCCCC2	none
CCCCCCSc1nsc(NC(C)=O)n1	none
CSc1ccc(NC(=O)NCCCN2CCC(Cc3ccccc3)CC2)cc1	none
Cc1cc(C)nc(SCC(=O)c2c(N)n(C)c(=O)n(C)c2=O)n1	BoNT A protease inconclusive, Bead autofluor 23309
CCc1cc2c(=O)c(-c3nc4ccccc4n3C)c(COCC(=O)O)oc2cc1O	none
Cn1c(CN2CCCCC2)nc2cc(NC(=O)c3ccc(Cl)cc3)ccc21	Bead autofluor 20694
O=C(Nc1ccon1)c1ccc(Cl)s1	BoNT A protease inconclusive, Bead autofluor 17115
Cc1cc(C)n(C(=O)Cn2nc(C(F)F)cc2C)n1	Bead autofluor 21933
O=C(N/C(=C/c1ccco1)C(=O)N1CCCCCC1)c1ccccc1	none
CCOCCCNC(=O)CS(=O)(=O)Cc1nc(-c2cccc(OC)c2)oc1C	BoNT A protease inconclusive, Bead autofluor 21852
CCN(CC)C(=O)[C@H]1CC(CC(=O)NC/C=C(\C)CCC=C(C)C)C(=O)N2CCc3c([nH]c4ccccc34)[C@]12C (stereo partly specified)	none
CCc1ccc2c(c1)C1(NN=C(c3ccc(C)cc3)S1)C(=O)N2 (stereo unspecified)	none
O=C(NC(=S)Nc1ccccc1N1CCCC1)c1ccc(-c2cccc([N+](=O)[O-])c2)o1	BoNT A protease inconclusive, Bead autofluor 19601
CC(Sc1nnnn1-c1ccc(O)cc1)C(=O)NC1CCCCC1C (stereo unspecified)	BoNT F protease inconclusive, BoNT A protease inconclusive, Anthrax LF inh2 inconclusive
CCOC(=O)CSc1nc2sc3c(c2c(=O)n1-c1ccccc1)CCN(C(C)C)C3	BoNT A protease 56
Cc1ccc(C(=O)Nn2c(N)c(S(=O)(=O)c3ccc(C)cc3)c3nc4ccccc4nc32)cc1	Anthrax LF inh2 inconclusive
CCCOc1ccc(N2C(=O)CC(N3CCC(O)(c4cccc(C(F)(F)F)c4)CC3)C2=O)cc1 (stereo unspecified)	PfHsp40 rescue 28.4, BoNT F protease inconclusive
COc1ccccc1OCCCCn1c(C(C)O)nc2ccccc21 (stereo unspecified)	none
Cc1cc(SCC(=O)N/N=C/c2ccc(O)c(O)c2O)c(C)cc1Br	Bead autofluor 22001
NNC(=O)c1cccn(Cc2ccc(Cl)cc2Cl)c1=O	none
CS(=O)(=O)N1CCN(c2ccccc2NC(=O)c2ccc(-c3ccc(Br)cc3)o2)CC1	Bead autofluor 16514
CCCOC(=O)c1ccc(NC(=O)CCOc2ccccc2)cc1	none
COc1ccc(S(=O)(=O)N2CCC(C(=O)NCCC(=O)Nc3nccs3)CC2)cc1	none
COc1cc(OC)cc(C(=O)NC(=S)NNC(=O)[C@H]2C[C@@H]2c2ccccc2)c1	BoNT F protease inconclusive
O=C(CNC(=O)c1cccc(-n2cnnn2)c1)Nc1ccc(F)c(F)c1	none
Cc1ccc(C(=O)NC(=S)N2CC(C)OC(C)C2)cc1[N+](=O)[O-] (stereo unspecified)	Bead autofluor 23557
Cc1cc(CC(C)C)n(-c2nc3ccccc3c(=O)n2OCc2ccccc2)n1	BoNT A protease inconclusive, Bead autofluor 23326
